About 17,000 (5.5%) of roughly 310,000 compounds were called active. Another 11% or so got no clear call; they are omitted. The sample holds actives, similar compounds and a random draw of the others, so the mix is not that of the screen. The call rests on the fitted dose curve; in most records, active means well fitted inhibition curve with a large enough effect; inconclusive means small, poorly fitted or top-dose-only effect, or effect the other way; inactive means no such curve, though single readings can be large or run the other way.
Target: Nuclear receptor ROR-gamma (Mus musculus) (UniProt P51450)
Experiment: qHTS for inhibitors of ROR gamma transcriptional activity; further: nearly all actives have a fitted effect of over 60% in size
Settings: Drosophila S2 Gal4-RORgamma UAS-luciferase reporter, 20 h; series mostly up to 53.6 µM; activity change, negative = inhibition: at the top concentration
Method in brief: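 Using a luciferase readout, inhibitors were identified by reduced reporter activity in Drosophila cells coexpressing a copper-inducible Gal4–ROR gamma fusion and UAS-driven Photinus luciferase, incubated 20 hr after 700 uM copper sulfate.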
On the % scale 0 is the no-effect control and ±100 the full control effect; potency means the concentration at half of the fitted maximal effect.

Chain of Nuclear receptor ROR-gamma (Mus musculus) (P51450 whole entry, looked up): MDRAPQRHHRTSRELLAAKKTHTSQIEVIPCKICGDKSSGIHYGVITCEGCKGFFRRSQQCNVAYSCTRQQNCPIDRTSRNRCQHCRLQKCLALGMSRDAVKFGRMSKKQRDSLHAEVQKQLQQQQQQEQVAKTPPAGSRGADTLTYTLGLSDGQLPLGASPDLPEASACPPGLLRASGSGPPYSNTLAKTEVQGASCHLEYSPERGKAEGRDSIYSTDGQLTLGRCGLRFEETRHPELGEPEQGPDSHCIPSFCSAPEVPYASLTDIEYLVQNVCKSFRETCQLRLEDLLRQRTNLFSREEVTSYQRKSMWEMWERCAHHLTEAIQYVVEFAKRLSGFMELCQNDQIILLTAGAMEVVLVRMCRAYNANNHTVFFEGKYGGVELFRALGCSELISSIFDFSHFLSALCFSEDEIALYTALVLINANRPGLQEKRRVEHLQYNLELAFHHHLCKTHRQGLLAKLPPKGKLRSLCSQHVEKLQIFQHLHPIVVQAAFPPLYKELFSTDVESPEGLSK

Compound	activity change, negative = inhibition	Potency
O=C(Nc1ccc(F)cc1)C(=O)c1cn(CC(=O)N2CCOCC2)c2ccccc12	26% (inactive)	
Cc1ccc2c(=O)cc(C(=O)NCCc3ccc(S(N)(=O)=O)cc3)oc2c1C	-29% (inactive)	
COCCCNC(=S)N(Cc1ccccc1)Cc1ccc(F)cc1		15.8 µM (active)
C/C(CC(=O)Nc1ccc(N(C)C)cc1)=N\NC(=O)c1ccccc1F	-23% (inactive)	
CCC1=C/C(=C\c2ccc3c(c2)OCO3)C(=O)S1	24.2% (inactive)	
C/C(=N\NC(=O)C(N)=O)c1ccc2c(c1)OCCO2	28.9% (inactive)	
COc1ccc(-c2csc(NC(=O)CCCc3cccs3)n2)cc1	22.6% (inactive)	
COC(=O)C1=C(C)N(C)C(=S)NC1c1ccccc1 (centres undefined)	-2.63% (inactive)	
COc1cc(SC)ccc1C(=O)Nc1nc(C)cs1		1.26 µM (active)
Cc1ccc(-c2nnc(SCC(=O)N/N=C/c3cccs3)n2-c2ccc(C)cc2)cc1		17.8 µM (active)
Cc1cc(C(=O)NCCc2ccc(Cl)cc2)c(C)o1	13.5% (inactive)	
COc1cccc(CNC(=O)CN(C)S(=O)(=O)c2ccc3c(c2)c(=O)n(C)c(=O)n3C)c1	-14.9% (inactive)	
O=C(CSc1ccc(-c2ccccn2)nn1)Nc1ccccc1	-23.3% (inactive)	
COC(=O)c1ccc(S(=O)(=O)N2CCc3ccccc3C2)cc1	5.76% (inactive)	
O=C(O)c1ccc(OCC2CCCO2)cc1 (centres undefined)	-11.8% (inactive)	
Nc1ccn(C2CC(O)C(CO)O2)c(=O)n1 (centres undefined)	-20.3% (inactive)	
CCn1cc(CCC(=O)NCc2ccc(F)cc2)c2ccccc21	-1.55% (inactive)	
Cc1ccc(-c2noc(C3CCCN(C(=O)c4cccc(Cl)c4)C3)n2)o1 (centres undefined)	-1.35% (inactive)	
Cc1ccc2c(c1)N(S(=O)(=O)c1cc(-c3cc(C)no3)ccc1C)CCO2	-5.72% (inactive)	
O=C(c1cccc([N+](=O)[O-])c1)N1CCN(Cc2ccccc2)CC1	5.99% (inactive)	
CC(=O)Nc1ccc(NC(=O)CN2C(=O)COc3ccc(S(=O)(=O)N4CCCCC4)cc32)cc1	-1.03% (inactive)	
Cc1[nH]c2ccc(S(N)(=O)=O)cc2c1C	-1.39% [at 10 µM] (inactive)	

Compound	activity change, negative = inhibition	Potency
NNC(=O)CSc1nnc(-c2ccccc2)n1-c1ccccc1	1.72% (inactive)	
COCc1c(C(=O)N/N=C(\C)c2ccncc2)nnn1-c1nonc1N	6.85% (inactive)	
C/C(=N\NC(=S)NCc1ccccc1)c1ccc(Cl)cc1		3.55 µM (active)
CCCCCc1ccc(-c2ccc(OCC)cc2)nc1	-33.7% (inactive)	
COc1ccccc1CCNS(=O)(=O)c1cc2c3c(c1)C(C)C(=O)N3CCC2 (centres undefined)	13.9% (inactive)	
O=C(O)c1ccccc1-c1ccccc1C(=O)NCCc1ccccc1	31.7% (inactive)	
CC(C)c1ccc(NC(=O)[C@@H](NC(=O)N2CC(=O)Nc3ccccc32)C(C)C)cc1	34% (inactive)	
Cc1ccc(S(=O)(=O)N(CC(=O)Nc2cccnc2)c2ccc(Br)cc2)cc1	44.3% (inactive)	
COc1ccccc1C(=O)NNC(=O)c1ccc(NC(=O)c2ccccc2)cc1	-12.5% (inactive)	
COc1ccc(NS(=O)(=O)c2cc(C(=O)Nc3ccccc3C(=O)O)ccc2C)cc1	25.4% (inactive)	
CC1CCCN(CC(=O)Nc2cc(Cl)ccc2Oc2ccccc2)C1 (centres undefined)	4.22% (inactive)	
COc1ccc(CCNC(=O)C(=O)NCC2OCCN2S(=O)(=O)c2ccc(F)cc2)cc1OC (centres undefined)	23.6% (inactive)	
CC(C)CN(Cc1c(O)ccc2c(=O)c(-c3ccccc3)coc12)CC(C)C	27% [at 1.91 µM] (inactive)	
CCn1c(SCc2cccc(C(=O)O)c2)nnc1-c1ccc(Cl)cc1	-0.312% (inactive)	
CN(Cc1ccc2nsnc2c1)Cc1nc(Cc2cccc(F)c2)no1	5.49% (inactive)	
CCOc1cc(/C=C/c2nc3ccccc3c(=O)[nH]2)cc(Br)c1OC	28.2% (inactive)	
CC(OC(=O)c1ccc2noc(-c3ccccc3)c2c1)C(N)=O (centres undefined)	29.6% (inactive)	
O=C(N/N=C/c1ccc([N+](=O)[O-])cc1)c1c[nH]c2ccccc12	24.6% (inactive)	
CC1CCCN(CCCNC(=O)CN2C(=O)COc3ccc(S(=O)(=O)N4CCOCC4)cc32)C1 (centres undefined)	-12.2% (inactive)	
COC(=O)NNC1=CC(=O)CC(C)(C)C1	-9.78% (inactive)	
Brc1ccc(-c2csc(N/N=C/c3cccnc3)n2)cc1	9.48% (inactive)	
Cc1cccc(NC(=O)c2nc[nH]c2C(=O)NCC(=O)OCc2ccccc2)c1		12.6 µM (active)

Compound	activity change, negative = inhibition	Potency
Cc1cc(NCc2ccco2)n2c(nc3ccccc32)c1C#N	38.8% (inactive)	
CCCn1c(NC(=O)C23CC4CC(CC(O)(C4)C2)C3)nc2ccccc21		0.708 µM (active)
COc1cc(NC(=S)N2CCCC(C)C2)c(OC)cc1Cl (centres undefined)		12.6 µM (active)
COc1ccc(CCNC(=O)Cc2ccc(C)cc2)cc1OC	-20.3% (inactive)	
CCOC(=O)c1c(NC(=S)Nc2ccccc2C)sc2c1CCC2		3.55 µM (active)
O=C(Nc1nc2ccccc2s1)c1ccc2c(c1)OCO2		7.94 µM (active)
COc1ccc(-c2nc(CS(=O)CC(=O)NCc3ccccc3)c(C)o2)cc1OC (centres undefined)	3.74% (inactive)	
Cc1cccc(NC(=O)Cc2ccc(Br)cc2)n1	37.9% (inactive)	
CC(C)(C)C1CCC(=NNC(=O)c2ccc(Br)o2)CC1 (centres undefined)	-20.7% (inactive)	
CC1(c2ccc(Cl)cc2)NC(=O)N(CC(=O)c2ccc3c(c2)OCO3)C1=O (centres undefined)	9.33% (inactive)	
Cc1ccc(OS(=O)Nc2cccc3nccnc23)cc1 (centres undefined)		3.98 µM (active)
COc1cc([N+](=O)[O-])cc([N+](=O)[O-])c1NC(=O)N1CCOCC1	-23.8% (inactive)	
COc1ccccc1NC(=S)N1CCN(C(c2ccccc2)c2ccccc2)CC1		3.55 µM (active)
C/C(=N\NC(=O)c1ccc2ccccc2c1)c1cccnc1	-21.8% (inactive)	
CCc1ccc(Oc2coc3cc(O)ccc3c2=O)cc1	-36.1% (inactive)	
COCCNC(=S)N(CCc1c(C)[nH]c2ccc(C)cc12)Cc1cccnc1	5.98% (inactive)	
S=C(c1ccc(-c2ccccc2)o1)N1CCCCC1		10 µM (active)
Cc1ccc(NC(=S)N(CCCN2CCC(C)CC2)Cc2ccco2)cc1	-10.4% (inactive)	
CCOC(=O)C1=C(CCc2ccccc2)NC(=O)NC1c1ccc2ccccc2c1 (centres undefined)	30% (inactive)	
COc1cc(OC)cc(C(=O)Nc2nnc(SCC(=O)NCC3CCCO3)s2)c1 (centres undefined)	4% (inactive)	
COc1ccc(/C=C(\C#N)C(=O)ONC2=NCCCCC2)cc1	22.8% (inactive)	
CCOc1ccc(N(CC(=O)NCCc2ccc(F)cc2)S(=O)(=O)c2ccccc2)cc1	14.9% (inactive)	

Compound	activity change, negative = inhibition	Potency
Cc1cc(C)cc(NC(=O)NC2CCCCCCC2)c1	19.2% (inactive)	
COc1ccc(C(=O)NC(=S)N2CCCCC2c2cccnc2)cc1OC (centres undefined)		0.891 µM (active)
CCN(CC)c1ccc(C(=O)Nn2c(C)nc3ccccc3c2=O)cc1	-16.6% (inactive)	
S=C(NCCC1=CCCCC1)Nc1ccccc1		1.78 µM (active)
CC(OC(=O)c1ccc2ccccc2n1)C(=O)c1ccccc1 (centres undefined)	22.8% (inactive)	
COc1ccc(-c2cc(C(F)(F)F)nc(SCC(=O)Nc3ccc4c(c3)OCO4)n2)cc1OC	-10.5% (inactive)	
COc1ccc(/C=C2/C(=O)N(c3ccccc3)N=C2C)c(OC)c1	20.8% (inactive)	
COc1cc(Cl)c(C)cc1NC(=O)CN1CCCCCC1	3.84% (inactive)	
S=c1[nH]c(-c2cccs2)cn1-c1ccccc1		5.01 µM (active)
CCN(C(=O)c1cc([N+](=O)[O-])ccc1NCc1cccnc1)c1ccccc1	11.5% [at 1.91 µM] (inactive)	
CC(NC(=S)Nc1ccccc1)C(c1cccs1)N1CCOCC1 (centres undefined)		11.2 µM (active)
COc1ccc(N(CC(=O)Nc2cc(OC)cc(OC)c2)S(=O)(=O)c2c(C)n[nH]c2C)cc1	-11.3% (inactive)	
C=C1C(=CC=C2CCC[C@@]3(C)[C@@H]2CC[C@H]3[C@H](C)CCCC(C)C)C[C@@H](O)C[C@@H]1O		12.6 µM (active)
CCC(O)CNc1nc(-n2nc(C)cc2C)nc2sc3c(c12)CC(C)(C)OC3 (centres undefined)		1.58 µM (active)
COc1cccc(NC(=O)CN2CCN(CC(=O)Nc3ccccc3Cl)CC2)c1	7.2% (inactive)	
C#CCN(N(C)c1ncc(C(F)(F)F)cc1Cl)S(=O)(=O)c1ccc2ccccc2c1	-20.3% (inactive)	
CN(CC(=O)Nc1c(Cl)cccc1Cl)C(=O)CNC(=O)C1CCCCC1	6.57% (inactive)	
CCOc1ccc(S(=O)(=O)Nc2ccc(S(=O)(=O)Nc3cc(OC)ccc3OC)cc2)cc1	30.5% (inactive)	
COc1cccc(NS(=O)(=O)c2ccc3[nH]cc(C(=O)NCCCOC(C)C)c(=O)c3c2)c1	37.7% (inactive)	
O=C(/C=C/c1ccco1)Nc1cccc(-c2nc3ccccc3[nH]2)c1	23.4% (inactive)	
CCCCN(CCCC)CCCNC(=O)CN1C(=O)COc2ccc(S(=O)(=O)N3CCC(C)CC3)cc21	-34.4% (inactive)	
CC(=O)c1ccc(NC(=O)c2sc3nc4n(c(=O)c3c2C)CCCCC4)cc1	34.7% (inactive)	

Compound	activity change, negative = inhibition	Potency
Cc1ccc(S(=O)(=O)NC(=O)c2cccc(C)c2)cc1	0.442% (inactive)	
Cc1ccc(C)c(N2CCN(S(=O)(=O)c3c(C)[nH]c(C)c3C(=O)N3CCCC3)CC2)c1	1.12% (inactive)	
CCCCCNC(=O)C1c2ccccc2Oc2ccccc21	-9.9% (inactive)	
COCn1c(COc2ccccc2)nc2ccccc21	-18.9% (inactive)	
Cc1cccc(C(=O)NCCCN2CCCC2=O)c1	-6.33% (inactive)	
Cc1cc(C)cc(C(=O)NCCN2CCOCC2)c1	-10.6% (inactive)	
COC(=O)c1cc(OC)c(OC)cc1NC(=O)CSc1ccc(C)cc1	-14.2% (inactive)	
Cc1ccc(N2CCN(c3ccc([N+](=O)[O-])cn3)CC2)c(C)c1	-2.68% (inactive)	
C=CCN1CCN(C(=O)CCCc2ccccc2)CC1		5.62 µM (active)
COc1cc(NC(=S)NCCSc2ccc(C)cc2)cc(OC)c1		7.08 µM (active)
COc1ccc(CN2CCN(C(=O)CCC(=O)Nc3nnc(C(C)C)s3)CC2)cc1F	21.6% (inactive)	
COc1ccc(CNC(=O)Cc2ccc(-c3ccccc3)cc2)cc1OC	42.9% (inactive)	
O=C(O)CCn1c(O)c(C=C2N=c3ccccc3=N2)sc1=S		0.794 µM (active)
COc1ccccc1N1CCN(C(=O)c2cc(=O)c3cc(C)cc(C)c3o2)CC1	-7% (inactive)	
O=C(Cc1ccc(F)cc1)N/N=C/c1ccc2c(c1)OCO2	-4.2% (inactive)	
S=C(NCCc1ccccc1)NCC1CCCO1 (centres undefined)		12.6 µM (active)
Cc1nn(CC(=O)NCCc2ccccc2)c(=O)c2cc3occc3n12	19.9% (inactive)	
COc1ccc(NC(=O)Nc2cccc3cccnc23)cc1	2.2% (inactive)	
CCn1c(NCCc2ccc(OC)c(OC)c2)nc2c1c(=O)n(C)c(=O)n2C	15% (inactive)	
Cc1cc(C)cc(OCC(=O)NC(C)c2ccccc2)c1 (centres undefined)	24.4% (inactive)	
COC(=O)c1sc(NC(=O)c2csc3c2CCCC3)nc1C		35.5 µM (active)

Source: PubChem BioAssay AID2551 (National Center for Advancing Translational Sciences (NCATS), 2010)
